# Experimental data: PubChem BioAssay AID624297 (National Center for Advancing Translational Sciences (NCATS), 2012)
# Values joined by “and” are separate entries in the source; they are usually repeats but may differ in a detail not shown here. Equal values may be shown once. About 6,200 (1.8%) of roughly 340,000 compounds were called active. Roughly 10% stayed inconclusive and do not appear here. What follows is part of a selection rich in actives, with near analogues and random picks from the rest. Where a call stands in place of a potency, no number is given. Values without a mark were called inactive. The call rests on the fitted dose curve; in most records, active means well fitted activation curve with a large enough effect; inconclusive means small, poorly fitted or top-dose-only effect; inactive means no such curve, though single readings can be large or run the other way.
# Test: A quantitative high throughput screen for small molecules that induce DNA re-replication in SW480 colon adenocarcinoma cells. Further: nearly all actives have a fitted effect of over 55% in size.
# Conditions: Hoechst DNA content imaging, 48 h; series mostly up to 46.1 µM
# Summary of the method: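 Image-based DNA-content assay: after two days of treatment, nuclei were labelled with the DNA dye Hoechst and imaged, and hits were compounds raising the count of nuclei showing high fluorescence intensity.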
# Potency means the concentration at half of the fitted maximal effect.
SMILES,Potency,re-replication activation
O=C(NCCc1ccc(F)cc1)c1ccc2nccnc2c1,inactive,–
C[C@H](CO)N1C[C@H](C)[C@@H](CN(C)Cc2ccc(-c3ccccc3)cc2)Oc2ccc(NC(=O)Cn3cnnn3)cc2C1=O,inactive,–
COc1ccccc1C(=O)COC(=O)COc1ccc(C#N)cc1,inactive,–
O=C(CNC(=O)c1cc(S(=O)(=O)N2CCOCC2)ccc1N1CCCC1)Nc1ccc(F)c(F)c1,inactive,–
CCOC(=O)c1ccc(N/C(=N/S(=O)(=O)c2ccccc2)c2ccccc2)cc1,20.6 µM (active),–
CCOC(=O)c1c(S(=O)(=O)Nc2cccc(Cl)c2)c(C)n(C)c1C,8.2 µM (active),–
O=C(COC(=O)CSc1ccccc1)Nc1ccc(F)cc1F,inactive,–
COc1ccc(C(CNC(=O)COc2ccc([N+](=O)[O-])cc2)N2CCCCC2)cc1 (configuration not stated),inactive,–
Oc1cccc(CCc2ccccn2)c1,inactive,–
O=C(c1cccc(S(=O)(=O)N2CCCCCC2)c1)N1CCN(Cc2ccccc2)CC1,inactive,–
CCN(CC)S(=O)(=O)c1ccc(N2CCOCC2)c(NC(=O)c2ccc(=O)n(C)n2)c1,inactive,–
CC1=CC(=NNS(=O)(=O)c2ccc([N+](=O)[O-])cc2)CC(C)(C)C1,inactive,–
NC(=O)C1(Nc2ccc(-c3ccccc3)cc2)CCCC1,inactive,–
CCOc1cc(C=NNC(=O)CCCC(=O)NN=Cc2ccc(O)c(OCC)c2)ccc1O,inactive,–
CN1C(=O)c2ccc(NC(=O)C3CCCCC3)cc2C1=O,16.4 µM (active),–
O=C(CN1C(=O)NC2(CCCC2)C1=O)Nc1cc(C(F)(F)F)ccc1N1CCOCC1,inactive,–
COC(=O)COc1cccc2c(=O)n(CC(=O)NCc3ccccc3)ccc12,2.59 µM (active),–
COc1ccc(CNc2nc(NCc3ccc(OC)cc3)c3ncn(C4CCCC4)c3n2)cc1,4.61 µM (active),–
C#CCOCCOCCOCCNc1nc(N2CCN(C(=O)[C@H](CO)n3cc([C@@H](N)C(C)C)nn3)CC2)nc(N2CCN(C(=O)[C@H](CCC(=O)O)n3cc([C@@H](N)[C@H](C)CC)nn3)CC2)n1,inactive,–
CSCCC(NC(=O)c1ccccc1)C(=O)N1CCN(Cc2ccc(Cl)cc2)CC1 (configuration not stated),inactive,–
O=C(COC(=O)c1c2c(nc3ccccc13)/C(=C\c1cccs1)CCC2)Nc1ccccc1Cl,14.6 µM (active) and 13 µM (active),–
O=C1c2ccccc2[C@@H]2C[C@@H](O)[C@H](Nc3ccccc3Cl)CCN12,inactive,–
CC(=O)c1ccc2c(c1)c1ccccc1n2CC(C)C,inactive,–
Cc1ccc(-c2cc(=O)c3ccc(F)cc3[nH]2)cc1,inactive,–
COC(=O)Nc1nc2ccc(Sc3ccccc3)cc2[nH]1,640 nM (active) and 2.06 µM (active),–

SMILES,Potency,re-replication activation
C=CC[C@H](CC(=O)N(CCO)Cc1ccccc1)C(=O)N[C@@H](COC(=O)[C@@H](CC=C)Cc1ccc(F)cc1)Cc1ccccc1,inactive,–
Cc1nc(SCc2ccc(F)cc2)c([N+](=O)[O-])[nH]1,inactive,–
COC(=O)Cc1csc(Nc2c(C)n(C)n(-c3ccccc3)c2=O)n1,inactive,–
CNC(=S)NNC(=O)c1sccc1OCc1ccccc1,inactive,–
CCNC(=S)N1CCN(S(=O)(=O)c2ccc(Cl)s2)CC1,inactive,–
CN1CCN(CCCNC(=O)c2ccc(/C=C3\Oc4ccccc4N(Cc4ccc(Cl)cc4)C3=O)cc2)CC1,inactive,–
CCC1([N+](=O)[O-])COC(c2ccc(C)cc2)OC1 (configuration not stated),inactive,–
Cc1ccnc(NC(=O)C2CCN(S(=O)(=O)c3c(C)c(C)cc(C)c3C)CC2)c1,16.4 µM (active),–
CC(C)Cc1nnc(N)s1,inactive,–
Cc1ccc(S(=O)(=O)N2CCCCC2)cc1C(=O)N1CCN(CCO)CC1,inactive,–
Cc1ccc2nc(-c3cccnc3)c(NC3CCCC3)n2c1,inactive,–
Cc1ccc(NC(=O)C(C)OC(=O)C2CC3CCCC(C2)C3=O)cc1S(=O)(=O)N1CCOCC1 (configuration not stated),inactive,–
Oc1ccc(-c2nc3ccccc3nc2-c2ccc(O)cc2O)c(O)c1,inactive,–
CC1(C)CC(=O)C(C2c3ccccc3S(=O)(=O)c3ccccc32)C(=O)C1,4.11 µM (active),–
CCn1nc(NC(=O)c2ccco2)c2cc3ccc(C)cc3nc21,9.2 µM (active),–
COc1ccc(CCN2CC(C(=O)OCC(=O)NCc3ccccc3Cl)CC2=O)cc1OC (configuration not stated),inactive,–
Cc1ccc(S(=O)(=O)N(CC(=O)Nc2cccc([N+](=O)[O-])c2)Cc2ccc(Cl)cc2)cc1,8.2 µM (active),–
CCOc1cccc(-n2nnnc2-c2ccc(OC)cc2)c1,13 µM (active),–
COc1ccc(CCNC(=O)COC(=O)c2ncc(Cl)c(Cl)c2Cl)cc1OC,inactive,–
CCOc1ccc2nc(NCCNC(=O)C(C)(C)C)c(C)cc2c1,inactive,–
CN1CCN(C(=O)c2ccc(-c3ccc(Br)cc3)o2)CC1,inactive,–
Cc1ccccc1C1CC(c2cccs2)=NN1S(C)(=O)=O (configuration not stated),inactive,–
CCOC(=O)C1=CN(Cc2ccc(Br)cc2)S(=O)(=O)NC1C (configuration not stated),inactive,–
CCC1([N+](=O)[O-])COC(c2ccc(C(C)C)cc2)OC1 (configuration not stated),inactive,–
CNC(=O)COC(=O)c1cc(-c2ccc(OC)cc2)nc2ccccc12,inactive,–

SMILES,Potency,re-replication activation
CC1=C(C)CC(C(=O)NNC(=O)c2ccccc2O)C(C(=O)O)C1 (configuration not stated),inactive,–
CC(=O)c1ccc(Oc2cc(C)nc(-n3nc(C)cc3C)n2)cc1,1.84 µM (active),–
Cc1cc(C2=NNC(=Nc3ccc(S(=O)(=O)N4CCOCC4)cc3)SC2)c(C)n1CC1CCCO1 (configuration not stated),3.66 µM (active),–
Cc1ccc(NC(=O)CN(C)C(=O)c2ccc(Cl)c(S(=O)(=O)NCc3ccco3)c2)cc1,inactive,–
Cc1cc(C)nc(N/N=C/c2c(C)oc3ccccc23)n1,inactive,–
COc1cc(/C=N/NC(=O)CNC(=O)c2ccncc2)ccc1OC(C)=O,inactive,–
CC(C)(O)c1ccccc1CC[C@H](SCC1(CC(=O)O)CC1)c1cccc(/C=C/c2ccc3ccc(Cl)cc3n2)c1,inactive,–
NC(=O)c1c(NC(=O)c2ccccc2)sc2c1CCCC2,inactive,–
O=C(Nc1ccc(S(=O)(=O)N2CCOCC2)cc1)C1CCN(S(=O)(=O)c2ccc(Cl)cc2)CC1,inactive,–
CC1(C)C(=O)CCC2(C)C1=CCC1C2C(=O)CC2(C)C1CCC2(O)C(=O)CO (configuration not stated),inactive,–
Cc1cc(C)c(C#N)c(N2CCC(C(N)=O)CC2)n1,inactive,–
COc1ccc(CCNC(=O)COC(=O)Cc2ccccc2F)cc1,inactive,–
CCOc1ccc(S(=O)(=O)NCCSc2ccccc2)cc1,inactive,–
O=C1C=C(c2ccc(Cl)cc2)C(=O)N1Nc1ccccc1,6.51 µM (active),–
CCCc1cc(=O)[nH]c(SCC(=O)Nc2ccc(C(=O)Nc3ccccc3OC)cc2)n1,inactive,–
CC(NC(=O)COC(=O)c1ccc2ccccc2n1)c1ccccc1 (configuration not stated),inactive,–
COc1ccc(CSc2nc(N3CCOCC3)c3c(c2C#N)CC(C)(C)OC3)cc1,inactive,–
CC(C)n1cnc2c(NCc3ccccc3)cc(OCC3CCN(C)CC3)cc21,inactive,–
Cc1noc(C)c1S(=O)(=O)N(C)C[C@H]1Oc2c(NC(=O)Nc3ccc4c(c3)OCO4)cccc2C(=O)N([C@H](C)CO)C[C@@H]1C,inactive,–
Cc1cc(NC(=O)CN2C(=O)NC(CC(C)C)C2=O)no1 (configuration not stated),inactive,–
NS(=O)(=O)c1ccc(NC(=O)COC(=O)c2c3c(nc4ccccc24)/C(=C\c2ccc4c(c2)OCO4)CCC3)cc1,7.31 µM (active) and 11.6 µM (active),–
NC(=O)C1(Nc2ccccc2Cl)CCCC1,inactive,–
Cc1cc(NC(=O)c2cc3ccccc3o2)no1,inactive,–
CCN([C@H](CO)C(C)C)S(=O)(=O)c1ccccc1Br,inactive,–
CC1=C(C)CC(C(=O)NNC(=O)c2csc3c2CCC(C(C)(C)C)C3)C(C(=O)O)C1 (configuration not stated),29.1 µM (active),–

SMILES,Potency,re-replication activation
CCCn1nc(NS(=O)(=O)c2ccc(F)cc2)c2cc3ccccc3nc21,inactive,–
CC12CCCCC1=CC(=O)CC2 (configuration not stated),inactive,–
O=C(NCc1ccc2c(c1)OCO2)c1cc(F)c(F)cc1Cl,inactive,–
O=C(CNC(=O)c1cccnc1)N/N=C/c1cccnc1,inactive,–
Cc1ccc(SC(CC(=O)c2ccc(C(C)(C)C)cc2)C(=O)O)cc1 (configuration not stated),20.6 µM (active),–
COc1ccc(OC)c(NC(=O)COC(=O)Cc2ccsc2)c1,inactive,–
CCOc1ccc(/C=C(/C#N)c2nnc(N3CCOCC3)n2-c2ccccc2)cc1OC,inactive,–
Cc1ccc(O)c(CNc2nc3ccccc3[nH]2)c1,inactive,–
O=C(CSc1nc2ccccc2c(=O)n1Cc1ccc(F)cc1)NCC1CCCO1 (configuration not stated),inactive,–
COc1ccc(-c2csc(NC3OC(=O)c4ccccc43)n2)cc1 (configuration not stated),inactive,–
CC12CCC(C(=O)N(NC(=O)c3ccccc3O)C1=O)C2(C)C (configuration not stated),20.6 µM (active),–
O=C(Oc1ccc(Br)cc1)c1cccnc1,inactive,–
CCCN(C(=O)COC(=O)CNS(=O)(=O)c1ccc(NC(C)=O)cc1)C1CCS(=O)(=O)C1 (configuration not stated),inactive,–
CN(C(=O)c1ccc(NC(=O)Cc2cccc(NC(=O)C3CCN(C(=O)c4ccccc4)CC3)c2)cc1)C1CC1,–,-22.3% [at 9.22 µM]
CCc1ccc2c(c1)C1(NN=C(c3ccccc3)S1)C(=O)N2 (configuration not stated),10.3 µM (active),–
O=C(CN1CCN(c2ccccc2O)CC1)NC(=O)NCc1ccccc1,inactive,–
COc1cc(/C=C2\Oc3ccc(C#Cc4ccc(O)cc4)cc3C2=O)cc(OC)c1,inactive,–
COC(=O)c1cc(C)sc1NC(=O)CC1Nc2ccccc2NC1=O (configuration not stated),inactive,–
COc1ccc(-c2nnc(SC(C)C(=O)NC3CC3)o2)cc1 (configuration not stated),inactive,–
COc1cccc(/C=N/NC(=O)CNC(=O)c2ccc(S(=O)(=O)N3CCOCC3)cc2)c1OC,inactive,–
CC(Sc1nncn1C)C(=O)NCCC1=CCCCC1 (configuration not stated),inactive,–
COC(=O)C1CCN(C(=O)COC(=O)c2cc(S(=O)(=O)N3CCOCC3)ccc2C)CC1,inactive,–
